Source: PubChem
12-LOX inh: Primary qHTS assay for inhibitors of human arachidonate 12S-lipoxygenase (ALOX12): Round 2 | Potency, µM (doses to about 108 µM), for the others: at the top dose activity change, negative = inhibition, most hits filed as inhibitors | Polyunsaturated fatty acid lipoxygenase ALOX12 (Homo sapiens), P18054 | 580,000 compounds, 1.1% hits | purified 12hLO, xylenol orange hydroperoxide absorbance; also: potency is read from the fitted curve at half-maximal effect
Target sequence (P18054 whole entry, looked up): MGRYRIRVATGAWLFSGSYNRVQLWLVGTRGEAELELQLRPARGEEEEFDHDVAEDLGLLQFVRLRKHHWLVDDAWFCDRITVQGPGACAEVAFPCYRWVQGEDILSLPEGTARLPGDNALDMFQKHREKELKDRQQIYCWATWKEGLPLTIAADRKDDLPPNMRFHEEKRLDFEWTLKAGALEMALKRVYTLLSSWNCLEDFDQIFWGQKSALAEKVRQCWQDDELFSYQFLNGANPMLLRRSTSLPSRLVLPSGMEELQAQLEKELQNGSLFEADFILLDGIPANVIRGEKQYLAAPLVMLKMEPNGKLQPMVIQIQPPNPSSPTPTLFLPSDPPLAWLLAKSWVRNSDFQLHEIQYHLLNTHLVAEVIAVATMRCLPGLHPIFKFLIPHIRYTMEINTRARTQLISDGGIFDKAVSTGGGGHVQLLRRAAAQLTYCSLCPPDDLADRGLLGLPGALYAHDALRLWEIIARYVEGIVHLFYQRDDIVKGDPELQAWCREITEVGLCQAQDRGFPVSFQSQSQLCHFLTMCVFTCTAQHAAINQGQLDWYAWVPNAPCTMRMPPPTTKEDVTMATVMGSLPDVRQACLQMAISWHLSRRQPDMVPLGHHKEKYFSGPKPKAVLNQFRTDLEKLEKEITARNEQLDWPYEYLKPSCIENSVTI
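Hydroperoxide product was detected by ferrous iron/xylenol orange as the 573 to 405 nm absorbance ratio. Arachidonic acid at 40 uM (final) was turned over for 30 min at room temperature by 150 nM human 12hLO, pH 7.0 Hepes buffer, after 15 min compound preincubation.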
HT1080-NT tox: qHTS for induction of synthetic lethality in tumor cells producing 2HG: qHTS for the HT-1080-NT fibrosarcoma cell line; HT-1080-NT fibrosarcoma viability, CellTiter-Glo ATP luminescence, 48 h; Potency, µM (titrated, usually from 46.1 µM), for the others: at the top dose activity, negative = less viability, most hits filed as cytotoxic; 360,000 compounds, 1.6% hits; AID 686970, 2013;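 also: NT is the 2HG producing partner of a matched IDH1 knockdown line; potency is read from the fitted curve at half-maximal effect; 0% = DMSO-treated cells and -100% = media-only wells without cells; nearly all actives have a fitted effect of over 55% in size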
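Fibrosarcoma NT cells, 750 per well in 5% FBS RPMI, were exposed to compound for 48 hours. Viability: CellTiter-Glo luminescence.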
HT1080 IDH1KD tx: qHTS for induction of synthetic lethality in tumor cells producing 2HG: qHTS for the HT-1080-IDH1KD cell line | HT-1080 IDH1 knockdown viability, ATP luminescence, 48 h | Potency, µM (top dose mostly 46.1 µM), inactives show at the top dose activity, negative = toxicity, most hits filed as cytotoxic | 360,000 compounds, 2% hits | AID 686971, 2013;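 also: potency is read from the fitted curve at half-maximal effect; 0% = DMSO wells and -100% = cell-free medium wells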
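Using the IDH1-knockdown HT-1080 line run in the same batch and compound series as the NT line, viability after 48 h at 37 °C was determined by CellTiter-Glo luminescence and expressed as % activity.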
IL-1B inflam inh: qHTS for Inhibitors of Inflammasome Signaling: IL-1-beta AlphaLISA Primary Screen. AID 743279, 2014. activity change, % at 57.5 µM. THP-1 LPS/ATP IL-1B secretion, AlphaLISA, 16 h; active compounds read low. 360,000 compounds, 4.7% hits; in the data active = activity change below about -50%; inconclusive = mostly about -30% to -49%
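THP-1 cells pretreated 1 hr with compounds (up to 57.5 uM final), then stimulated with LPS (250 ng/mL final) plus ATP (1.25 mM final); secreted IL-1B measured by AlphaLISA after 16 hr, decreased signal indicating inhibition.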
TDP1 cell CPT: qHTS for Inhibitors of human tyrosyl-DNA phosphodiesterase 1 (TDP1): qHTS in cells in presence of CPT; chicken DT40 Tdp1-/-;hTDP1 cells + 20 nM CPT, ATP luminescence, 48 h; Potency, µM (titrated, usually from 46.2 µM), inactives show at the top dose activity change, negative = growth inhibition, actives largely listed as inhibitors; 420,000 compounds, 12% hits; AID 686979, 2013; also: potency is read from the fitted curve at half-maximal effect; nearly all actives have a fitted effect of over 55% in size
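Cell growth measured by CellTiter-Glo luminescence after a minimum 48 h, 37 C compound exposure with 20 nM CPT in Tdp1-knockout DT40 cells stably expressing hTDP1, seeded 400/well; qHTS titration format.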
TDP1 cell noCPT: qHTS for Inhibitors of human tyrosyl-DNA phosphodiesterase 1 (TDP1): qHTS in cells in absence of CPT; DT40 Tdp1-/- hTDP1 cells, no CPT, ATP luminescence, 48 h; 420,000 compounds, 15% hits; AID 686978, 2013; Potency, µM (titrated, usually from 46.2 µM), inactives show at the top dose activity change, negative = growth inhibition, actives largely listed as inhibitors; also: potency is read from the fitted curve at half-maximal effect; nearly all actives have a fitted effect of over 55% in size
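Seeded 400 DT40-hTDP1 cells/well (vehicle DMSO, no 20 nM CPT); pinned compounds; ≥48 hr at 37 °C; CellTiter-Glo luminescence as viability measure.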
The depositor's hits bear a star; ? = inconclusive; / = no result shown; [ ] = dose if it differs, or a comment. Shown is part of a subset that was picked to be rich in hits. Unless noted, calls follow the shape of the dose curve; as a rule, active = well fitted curve in the direction sought with a large enough effect; inconclusive = small, poorly fitted or top-dose-only effect, or another doubt; inactive = no such curve, though single readings can be large; an effect the other way counts as inactive or inconclusive. Unless noted, % is scaled to controls: 0 for no effect and ±100 for the full control effect.

SMILES	12-LOX inh	HT1080-NT tox	HT1080 IDH1KD tx	IL-1B inflam inh	TDP1 cell CPT	TDP1 cell noCPT
COCCCNC(=O)C1CCN(Cc2cc3ccccc3n2Cc2ccccc2C)CC1	-22%	/	/	/	?	?
COc1ccc(NC(=S)NCc2ccco2)cc1	0%	15%	13%	-5	-8%	-24%
COc1ccccc1NC(=S)N/N=C/c1ccc(O)cc1	?	-16%	-9%	-101*	7.3µM*	5.8µM*
Cc1cccc(N=C2NC(=O)/C(=C/c3cccn3C)S2)c1	71%	-16%	-28%	7	?	18µM*
Cc1ccc(Cn2c(C3CCCN3c3nc(-c4ccc(F)cc4)cs3)nc3cc(C(=O)NCCCO)ccc32)cc1 (configuration not stated)	-24%	?	?	1	21µM*	?
O=C(Cc1ccccc1[N+](=O)[O-])Nc1ccc2oc(C3CC3)nc2c1	5%	/	/	/	/	/
O=C(c1ccoc1)N1CCN(c2cc(-c3ccccc3)nc3cc(-c4ccccc4)nn23)CC1	?	-25%	?	-3	18µM*	16µM*
CCC(Oc1ccc(F)cc1)C(=O)Nc1ccc(OC)c2ncccc12 (configuration not stated)	21%	/	/	/	/	/
COC(=O)c1cn(C(=O)c2ccc(C)c(C)c2)c2ccccc12	21%	-13%	15%	0	?	21µM*
OCC1(Cc2ccc(Cl)cc2)CCN(Cc2ccc(F)c(F)c2)CC1	0%	?	?	?	?	?
C[C@@H](C(=O)O)c1ccc(-c2ccccc2)c(F)c1	288%	/	/	/	5%	2%
Cc1nn2c(c1-c1ccccc1OCc1ccccc1)N(C(=O)COc1ccccc1)CCC2	-9%	/	/	/	/	/
O=C(CSc1nnc(NC2CCCCC2)s1)Nc1cc(Cl)ccc1Cl	6%	/	/	/	/	/
Cc1ccc(-c2nc3ccc(Cl)cn3c2Nc2ccccc2)o1	/	20%	1%	/	?	?
Cc1c(NC(=S)SCc2ccccc2)c(=O)n(-c2ccccc2)n1C	0%	-8%	-18%	-23	-14%	23µM*
COc1ccc(-c2csc(NC(=O)c3ccc(OCC(=O)N4CCOCC4)c(OC)c3)n2)cc1	-22%	-21%	-19%	-79*	7.3µM*	10µM*
CCOc1ccc(NC(=O)CSc2nnc(C)n2C2CC2)cc1S(=O)(=O)N1CCCC1	8%	1%	0%	11	-16%	3%
Fc1ccc(CN2CCN(c3ncnc4scc(-c5ccc(F)cc5)c34)CC2)cc1	-6%	?	?	0	16µM*	23µM*
CCCc1nnc(NC(=O)CCC(=O)N2CCN(Cc3ccc(C)cc3C)CC2)s1	-12%	-21%	-12%	10	-22%	8.2µM*
C=C[C@H](CC(C)C)N(Cc1ccccc1)S(=O)(=O)N(Cc1ccccc1)[C@@H](C=C)CC(C)C	?	1%	14%	12	13µM*	15µM*
O=C(Nc1ccc(NC(=O)c2cc([N+](=O)[O-])ccc2N2CCOCC2)cc1)c1cccs1	3%	-8%	-13%	?	?	?
COCCNC(=O)[C@H]1C[C@H](Oc2cccnc2)CN1C(=O)NCc1ccc(C)cc1	45%	/	/	/	/	/
CCc1nc(-c2c3n(c(=O)n(CC(=O)Nc4ccc(C)cc4Cl)c2=O)CCCC3)no1	10%	/	/	/	/	/
COCC1CN(C2CCC2)CC12CCN(C(=O)c1ccccc1Cl)CC2 (configuration not stated)	43%	/	/	/	/	/
Cc1cccc(C)c1OCC(=O)Nc1nc(-c2ccc(Br)cc2)ns1	?	/	/	/	?	16µM*
SMILES	12-LOX inh	HT1080-NT tox	HT1080 IDH1KD tx	IL-1B inflam inh	TDP1 cell CPT	TDP1 cell noCPT
CCc1nnc(NC(=O)CCC(=O)N2CCN(Cc3ccc(C)cc3C)CC2)s1	-2%	-8%	-12%	33	?	18µM*
CCC[n+]1c(C)sc2c(OC)ccc(OC)c21	?	0%	0%	-24	?	?
O=C(NNC(=O)c1ccc(Cl)cc1Cl)c1cnccn1	191%	-10%	?	29	?	26µM*
COc1ccc(NC(=O)Nc2cccn3nc(C)nc23)cc1	37%	/	/	/	/	/
COc1ccc(-c2nnsc2C(=O)NC2CCCCCCC2)cc1	9%	/	/	/	/	/
CCOc1ccc(CCNC(=O)c2cc3cccc4c3n2CCS4)cc1	?	/	/	/	9.2µM*	?
CC(C)c1ccc(C(=O)CN2C(=O)NC3(CCc4ccccc43)C2=O)cc1 (configuration not stated)	-11%	-13%	?	?	?	21µM*
N#CC1(NC(=O)CSc2nnc(Nc3ccccc3F)s2)CCCC1	13%	6%	20%	12	8%	1%
Cc1ccc(Nc2cc(C)nc3nc(Cc4ccc(Cl)cc4)nn23)cc1	-2%	/	/	/	18µM*	15µM*
O=C(CCCn1ncn2c(cc3occc32)c1=O)N1CCc2ccccc2C1	-9%	-20%	-11%	-14	-8%	-13%
COC(=O)c1cnc(NC(=O)Cc2cccc3ccccc23)s1	11%	/	/	/	/	/
CCCCNC(=O)Nc1ccc(C2SCCS2)cc1	0%	-20%	-12%	/	?	16µM*
CC(=O)c1ccc(O)cc1	-6%	/	/	/	/	/
COc1cccc(C(=O)N2CCc3onc(-c4cccc(F)c4)c3C2)c1OC	39%	/	/	/	/	/
COc1ccc(NC(=O)COC(=O)c2c3c(nc4ccccc24)CCCC3)cc1Cl	18%	?	?	?	21µM*	7.3µM*
